The record followed here is PubChem BioAssay (NCATS).

Inconclusive results are not listed. The source made the active and inactive calls. Calls come from the whole dose curve; as a rule, active = well fitted curve in the direction sought with a large enough effect in the signal ratio, with a control signal flat (not every such curve was filed as active); inconclusive = small, poorly fitted or top-dose-only effect, or effect the other way, or a change in a side signal; inactive = no such curve, though single readings can be large or run the other way; the % refers to the signal ratio.

Sequence of Tyrosine-protein phosphatase non-receptor type substrate 1 (Homo sapiens) + Leukocyte surface antigen CD47 (Homo sapiens) (P78324 whole entry, looked up, the tested form may be a part): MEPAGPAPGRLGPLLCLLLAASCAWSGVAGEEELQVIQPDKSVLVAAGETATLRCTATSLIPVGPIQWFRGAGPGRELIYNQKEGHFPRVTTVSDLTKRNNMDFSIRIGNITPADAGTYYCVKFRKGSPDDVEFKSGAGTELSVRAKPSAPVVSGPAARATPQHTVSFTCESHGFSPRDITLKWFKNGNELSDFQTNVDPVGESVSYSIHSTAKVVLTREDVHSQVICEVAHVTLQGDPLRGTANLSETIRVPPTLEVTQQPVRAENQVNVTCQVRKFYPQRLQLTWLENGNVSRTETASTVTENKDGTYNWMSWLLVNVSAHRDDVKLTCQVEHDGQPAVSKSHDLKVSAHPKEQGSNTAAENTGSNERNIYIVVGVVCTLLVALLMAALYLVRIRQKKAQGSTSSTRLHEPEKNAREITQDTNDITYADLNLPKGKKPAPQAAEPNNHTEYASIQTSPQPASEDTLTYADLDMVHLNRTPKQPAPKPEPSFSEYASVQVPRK
Sequence of Tyrosine-protein phosphatase non-receptor type substrate 1 (Homo sapiens) + Leukocyte surface antigen CD47 (Homo sapiens) (Q08722 whole entry, looked up, the tested form may be a part): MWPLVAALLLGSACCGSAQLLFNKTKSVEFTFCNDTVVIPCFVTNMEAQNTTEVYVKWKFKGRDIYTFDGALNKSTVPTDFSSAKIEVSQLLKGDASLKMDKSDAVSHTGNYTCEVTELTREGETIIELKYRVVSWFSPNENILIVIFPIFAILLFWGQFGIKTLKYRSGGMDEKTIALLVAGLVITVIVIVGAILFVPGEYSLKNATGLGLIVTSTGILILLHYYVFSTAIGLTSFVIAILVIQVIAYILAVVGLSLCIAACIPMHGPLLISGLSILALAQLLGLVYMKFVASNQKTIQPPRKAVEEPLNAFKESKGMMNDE

This assay has as its target Tyrosine-protein phosphatase non-receptor type substrate 1 (Homo sapiens) + Leukocyte surface antigen CD47 (Homo sapiens) (UniProt P78324+Q08722). Kind of assay: CD47-SIRPalpha protein protein interaction - LANCE assay qHTS validation (AID 1347057). As to conditions: Recombinant CD47-His / biotin-SIRPalpha, TR-FRET ratio; series mostly up to 38.3 µM. The text has this:
SIRPalpha is a myeloid cell expressed immunomodulatory receptor that binds the tumor expressed immune checkpoint CD47. Therapeutic disruption of this interaction leads to immune-mediated tumor rejection. This assay was used to quantitate CD47-SIRPalpha binding biochemically and evaluate chemical libraries for novel CD47-SIRPalpha inhibitors. To recapitulate the biological interaction of CD47 and SIRPalpha, we designed expression constructs to produce their recombinant, soluble, extracellular interaction domains. CD47 was produced with an N-terminal 6His tag. SIRPalpha was produced with an N-terminal Avi-Tag for site-specific biotin incorporation. The CD47-SIRPalpha interaction was measured by TR-FRET using affinity tag linked reagents (anti-6His-Eu donor and streptavidin-APC acceptor). SIRPalpha without biotin incorporation was used as a positive control inhibitor.
PROTOCOL TABLE (as described by Miller, T. et al. 2019)
SEQUENCE No. (e.g., 1, 2, 3, etc.); […] (e.g., Cells, Incubation, Reagent, etc.); VALUE and DESCRIPTION.
1a. Reagent. 3 uL CD47-His (12.5 nM) and Anti-His Eu Donor reagent (3 nM) added to respective wells in Assay buffer; white/solid bottom high base, med bind 1536-well plates (Greiner 789075)
1b. Reagent. 2 uL Assay buffer negative control for background fluorescence
2. Reagent. 23 nL library compounds (7-pt, 1:4 intraplate titration series) or DMSO control transferred by Pin Tool
3. Centrifuge. Centrifuge plate for 30 s at 1000 RPM
4. Incubation.#Incubate reagents at room temperature for 30 min, protected from light
5. Reagent. 2 uL SIRPalpha-biotin (100 nM) in Assay buffer
6. Incubation.#Incubate reagents at room temperature for 30 min, protected from light
7. Reagent. 1 uL SAV-APC (26 nM) acceptor reagent added to respective wells
8. Centrifuge. Centrifuge plate for 30 s at 1000 RPM
9. Incubation. Incubate reagents at room temperature for 30 min, protected from light
10. Detector. Measure Top TR-FRET on EnVision (Eu/APC filter set); calculate ratio Ch1/Ch2
1. Assay buffer composition.#Phosphate buffered saline (PBS; 10 mM Phosphate, 137 mM NaCl, and 2.7 mM KCl; pH 7.4), 0.05% IGEPAL CA-630
2. 23nL of […] library compounds (7 plates) or DMSO vehicle control transferred to 9 Greiner white/solid bottom high base, TC plates in 7 interplate 1:5 titrations (see Yasgar, A. et al. 2008) with Pintool. Two of the 9 plates are DMSO-only in compound field at beginning and end of compound library-treated plates.
10. Detector settings#Mirror = LANCE/DELFIA Dual Enh; Ex. Filter = UV2[TRF] 320; Em. Filter = APC 665; 2nd Em. Filter = Europium 615; Measurement h = 6.5; Ex. light (%) = 100; Delay = 60 us; Window t = 100 us; No. Seq. windows = 1; Time between flashes = 2000us; No. of flashes = 100; No. of flashes for 2nd detector = 100; Calculation: "Ratio Ch1/Ch2"
In general terms: TR-FRET usually uses a lanthanide donor and a delayed reading to cut background.
On to `Nc1ncnc2n[nH]c(Nc3ccc(F)cc3)c12`, for which the outcome was inactive.
Consider `CCN(CC)CCNC(=O)c1ccc(NS(C)(=O)=O)cc1`, for which the outcome was inactive.
On to `Cc1nn(-c2ccccc2)c(C)c1/C=N/N1CCN(Cc2ccccc2)CC1`, for which the result was inactive.
The result for `COc1ccccc1N1CCN(CCN2C(=O)CC3(CCCC3)CC2=O)CC1` reads “inactive”.
The result for `Clc1ccc2c(c1)N=C(N1CCNCC1)c1ccccc1N2` reads “inactive”; that for `COc1cccc2c1[C@@H]1CN(CCCCn3c(=O)[nH]c4c(sc5ncc(-c6ccccc6)nc54)c3=O)C[C@@H]1CO2`, “inactive”.
The result for `O=C1NC(c2cccc([N+](=O)[O-])c2)=CCN1c1ccccc1O` reads “inactive”; that for `COC(=O)C1=CO[C@@H](O)[C@@H]2C(CO)=CC[C@H]12`, “inactive”.
Take `O=[N+]([O-])c1ccc(-c2nc(-c3ccc(F)cc3)c(-c3ccncc3)[nH]2)cc1`: the result was inactive.
With `CC(C)N(CCC(=O)c1ccc2ccccc2c1)Cc1ccccc1`, the result was inactive.
The result for `NC(N)=NCCCCN=C(N)N` reads “inactive”.
Take `O=C1NC(=O)/C(=C/c2ccc3c(c2)OC(F)(F)O3)S1`: the result was inactive.
The result for `C[N+](C)(C)CCO` reads “inactive”; that for `Brc1ccc([C@H]2CN3CCSC3=N2)cc1`, “inactive”.
The result for `Cn1cnc2c(NCc3ccccc3)nc(NCCO)nc21` reads “inactive”.
